Inconclusive results are not listed. The source made the active and inactive calls. Unless noted, the call rests on the fitted dose curve.
How the values were obtained:
[1] = qHTS assay to identify small molecule agonists of the sonic hedgehog signaling (Shh) pathway (AID 1259368);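 further: NIH/3T3-derived 3T3Gli1-Luc cells carrying a stable Gli1-driven firefly luciferase reporter; series mostly up to about 92 µM; nearly all actives have a fitted effect of over 15% in size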
How it was run: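 Cells of a mouse NIH/3T3 clone stably expressing luciferase under the Gli1 transcriptional response element are exposed to test chemicals for 24 hr at 37 C. Pathway activation is detected as a rise in luminescence.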

[2] = qHTS assay to identify small molecule antagonists of the sonic hedgehog signaling (Shh) pathway (AID 1259369); further: nearly all actives have a fitted effect of over 45% in size
How it was run: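 Cells are plated and held 4hr at 37 C, compounds (DMSO) are pinned in, conditioned medium is added to stimulate the pathway, and after 24hr luciferase reagent is added for 30min before luminescence is read.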

[3] = biological target: Estrogen receptor beta (Homo sapiens) (UniProt Q92731); assay: qHTS assay to identify small molecule agonists of the estrogen receptor beta (ER-beta) signaling pathway (AID 1259377; active means well fitted activation curve with a large enough effect in the signal ratio in the repeat runs, not every such curve was filed as active; the % refers to the signal ratio)
How it was run: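 Reporter cells (HEK293T, ER-beta-UAS-bla) receive compounds or DMSO after a 6 hr pre-incubation. They then incubate 16 hr at 37C/5% CO2, and fluorescence from LiveBLAzer B/G substrate is measured after 2 hours at room temperature.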

[4] = biological target: Estrogen receptor beta (Homo sapiens) (UniProt Q92731); assay: qHTS assay to identify small molecule antagonists of the estrogen receptor beta (ER-beta) signaling pathway (AID 1259378; active means well fitted inhibition curve with a large enough effect in the signal ratio in the repeat runs, not every such curve was filed as active; the % refers to the signal ratio)
How it was run: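 ER-beta-UAS-bla HEK293T cells in 2% charcoal-stripped FBS medium treated with compound plus 1nM final 17-beta-estradiol for 16 hr at 37C. Beta-lactamase reporter read by FRET substrate fluorescence after 2 hours at room temperature.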

[5] = qHTS assay to identify small molecule agonists of the androgen receptor (AR) signaling pathway in the presence of an antagonist - cell viability counter screen (AID 1259379; active means well fitted curve in the direction sought with a large enough effect in the repeat runs; an effect the other way counts as inactive or inconclusive;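 further: MDA-kb2 human breast cancer cells carrying an MMTV luciferase reporter; series mostly up to about 92 µM; nearly all actives have a fitted effect of over 25% in size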)
How it was run: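 Cytotoxicity is assessed by CellTiter-Fluor in MDA-kb2 cells carrying an MMTV-driven luciferase reporter. Cells receive 3.0uM nilutamide plus compounds at 15 concentrations and incubate 16 hr at 37C without CO2 before fluorescence reading.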

[6] = qHTS assay to identify small molecule agonists of the estrogen receptor beta (ER-beta) signaling pathway - cell viability counter screen (AID 1259380; active means well fitted curve in the direction sought with a large enough effect in the repeat runs; an effect the other way counts as inactive or inconclusive; further: nearly all actives have a fitted effect of over 30% in size)
How it was run: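 Cytotoxicity is measured in parallel with the reporter screen: after 16 hr compound exposure at 37C and a 2 hr LiveBLAzer step, CellTiter-Glo is added to the same ER-beta-UAS-bla HEK293T wells and luminescence read after 30 min.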

[7] = qHTS assay to identify small molecule antagonists of the estrogen receptor beta (ER-beta) signaling pathway - cell viability counter screen (AID 1259382; active means well fitted curve in the direction sought with a large enough effect in the repeat runs; an effect the other way counts as inactive or inconclusive; further: series mostly up to about 92 µM; nearly all actives have a fitted effect of over 55% in size)
How it was run: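 Cytotoxicity counter screen multiplexed with the beta-lactamase antagonist assay: GripTite HEK293T ER-beta-bla cells were treated 16 hr with test chemicals in the presence of 1nM 17-beta-estradiol, and viability was measured by CellTiter-Glo.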

[8] = biological target: Estrogen receptor (Homo sapiens) (UniProt P03372); assay: qHTS assay to identify small molecule agonists of the estrogen receptor alpha (ER-alpha) signaling pathway in the presence of an antagonist (AID 1259383); further: top concentration of the series differs between compounds; nearly all actives have a fitted effect of over 15% in size
How it was run: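 Agonist-mode confirmation in the presence of the ER antagonist ICI-182,780 at 10.0nM final. Breast-derived VM7Luc4E2 reporter cells were exposed to compounds for 22hr, and ERE-driven luciferase was quantified by luminescence.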

[9] = qHTS assay to identify small molecule agonists or antagonists of the thyroid stimulating hormone receptor (TSHR) signaling pathway - wild type cell line counter screen (AID 1259384)
How it was run: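 Wild-type Hek293 cells, 800/well, 18 h at 37C, then compound with Ro20-1724 for 30 min RT. cAMP by HTRF (cAMP-d2/anti-cAMP cryptate), 1 h RT, fluorescence read. 15 concentrations, triplicates.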

[10] = biological target: Thyrotropin receptor (Homo sapiens) (UniProt P16473); assay: qHTS assay to identify small molecule antagonists of the thyroid stimulating hormone receptor (TSHR) signaling pathway (AID 1259385); further: nearly all actives have a fitted effect of over 20% in size
How it was run: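 TSHR-HEK293 cells (800/well) plated 18 h, then compounds with Ro20-1724 and TSH at 1.5 ng/mL final, 30 min at room temperature. cAMP quantified by HTRF (cAMP-d2/anti-cAMP-cryptate, 1 h); 15 concentrations in triplicate.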

[11] = qHTS assay to identify small molecule agonists of the estrogen receptor alpha (ER-alpha) signaling pathway in the presence of an antagonist - cell viability counter screen (AID 1259386; active means well fitted curve in the direction sought with a large enough effect in the repeat runs; an effect the other way counts as inactive or inconclusive;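 further: series mostly up to about 92 µM; cells exposed to compounds for 22 h at 37 °C before the viability read; nearly all actives have a fitted effect of over 30% in size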)
How it was run: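 Cytotoxicity was measured in parallel with the ERE-luciferase agonist screen, in the same wells. The cells were VM7Luc4E2, which endogenously express ER-alpha, and treatment was with compounds plus 10.0nM ICI-182,780 for 22hr.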

[12] = biological target: Progesterone receptor (Homo sapiens) (UniProt P06401); assay: qHTS assay to identify small molecule agonists of the progesterone receptor (PR) signaling pathway (AID 1346784); further: nearly all actives have a fitted effect of over 30% in size
How it was run: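 Reporter assay, GripTite PR-UAS-bla HEK 293T cells: 16 hr exposure to DMSO-dissolved compounds at 37C, 5% CO2, in steroid-depleted (2% charcoal-stripped FBS) medium; beta-lactamase measured by FRET fluorescence.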

[13] = biological target: Progesterone receptor (Homo sapiens) (UniProt P06401); assay: qHTS assay to identify small molecule antagonists of the progesterone receptor (PR) signaling pathway (AID 1346795; active means well fitted inhibition curve with a large enough effect in the signal ratio in the repeat runs, not every such curve was filed as active; the % refers to the signal ratio)
How it was run: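 Stimulus R5020 at 1 nM final; cells HEK293T PR-UAS-bla; medium with 2% charcoal-stripped FBS; compound exposure 16 hr at 37C, 5% CO2; detection by FRET beta-lactamase substrate, 2 hr, room temperature.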

[14] = qHTS assay to identify small molecule antagonists of the progesterone receptor (PR) signaling pathway - cell viability counter screen (AID 1346798; active means well fitted curve in the direction sought with a large enough effect in the repeat runs; an effect the other way counts as inactive or inconclusive; further: series mostly up to about 92 µM; nearly all actives have a fitted effect of over 50% in size)
How it was run: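 In the same plates used for the beta-lactamase readout, cell viability of compound- and R5020-treated PR-UAS-bla HEK293T cells (16 hr, 37C) was assessed by CellTiter-Glo luminescence.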

[15] = qHTS assay to identify small molecule agonists of the progesterone receptor (PR) signaling pathway - cell viability counter screen (AID 1346799); further: nearly all actives have a fitted effect of over 45% in size
How it was run: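 Multiplexed viability read: CellTiter-Glo luminescence, 30 min RT, following LiveBLAzer FRET measurement on PR-UAS-bla HEK293T cells exposed to compounds 16 hr.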

[16] = qHTS assay to identify small molecule antagonists of the TGF-beta/Smad signaling pathway - cell viability counter screen (AID 1346824; active means well fitted curve in the direction sought with a large enough effect in the repeat runs; an effect the other way counts as inactive or inconclusive; further: nearly all actives have a fitted effect of over 50% in size)
How it was run: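 SBE-bla HEK 293T cells, incubated overnight, then compound plus 0.25 ng/mL TGF-beta1 (stock added) for 5 hr at 37 C. Viability was read in the same wells by CellTiter-Glo luminescence after 30 min at room temperature.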

[17] = qHTS assay to identify small molecule agonists of the TGF-beta/Smad signaling pathway - cell viability counter screen (AID 1346829; active means well fitted curve in the direction sought with a large enough effect in the repeat runs; an effect the other way counts as inactive or inconclusive; further: top concentration of the series differs between compounds; nearly all actives have a fitted effect of over 45% in size)
How it was run: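 SBE-bla HEK 293T cells plated overnight, compound exposure 5 hr at 37 C. Viability read in the same wells by CellTiter-Glo luminescence after 30 min at room temperature, following the beta-lactamase read.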

[18] = qHTS assay to identify small molecule agonists of the TGF-beta/Smad signaling pathway (AID 1346859; active means well fitted activation curve with a large enough effect in the signal ratio in the repeat runs, not every such curve was filed as active; the % refers to the signal ratio; further: series mostly up to about 77 µM)
How it was run: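 Screening used HEK 293T SBE-bla cells at 4,000/well. Test agents: 5 hr, 37 C. Detection: FRET substrate, 2 hr RT, then excitation 405 nm with emissions at 460 and 530 nm.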

[19] = biological target: Thyrotropin-releasing hormone receptor (Homo sapiens) (UniProt P34981); assay: qHTS assay to identify small molecule antagonists of the thyrotropin-releasing hormone receptor (TRHR) signaling pathway (AID 1346877; active means well fitted inhibition curve with a large enough effect in the repeat runs, not every such curve was filed as active; further: series mostly up to about 51 µM)
How it was run: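 Antagonism is measured as suppression of the calcium response to 1 nM TRH in TRHR-HEK293 cells that have been dye-loaded for 2 h at 37 °C after overnight plating. Each compound is tested at 15 concentrations in triplicate.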

[20] = biological target: Androgen receptor (Homo sapiens) (UniProt P10275); assay: qHTS assay to identify small molecule agonists of the androgen receptor (AR) signaling pathway in the presence of an antagonist (AID 1259381); further: nearly all actives have a fitted effect of over 15% in size
How it was run: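 Agonist-mode confirmation screen: human MDA-kb2 cells stably expressing luciferase under an MMTV promoter bearing AR and GR response elements, co-treated with 3.0uM nilutamide (final). Luminescence measured after 16hr compound incubation.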

Measured: Potency

Sequence of Estrogen receptor (Homo sapiens) (P03372 whole entry, looked up): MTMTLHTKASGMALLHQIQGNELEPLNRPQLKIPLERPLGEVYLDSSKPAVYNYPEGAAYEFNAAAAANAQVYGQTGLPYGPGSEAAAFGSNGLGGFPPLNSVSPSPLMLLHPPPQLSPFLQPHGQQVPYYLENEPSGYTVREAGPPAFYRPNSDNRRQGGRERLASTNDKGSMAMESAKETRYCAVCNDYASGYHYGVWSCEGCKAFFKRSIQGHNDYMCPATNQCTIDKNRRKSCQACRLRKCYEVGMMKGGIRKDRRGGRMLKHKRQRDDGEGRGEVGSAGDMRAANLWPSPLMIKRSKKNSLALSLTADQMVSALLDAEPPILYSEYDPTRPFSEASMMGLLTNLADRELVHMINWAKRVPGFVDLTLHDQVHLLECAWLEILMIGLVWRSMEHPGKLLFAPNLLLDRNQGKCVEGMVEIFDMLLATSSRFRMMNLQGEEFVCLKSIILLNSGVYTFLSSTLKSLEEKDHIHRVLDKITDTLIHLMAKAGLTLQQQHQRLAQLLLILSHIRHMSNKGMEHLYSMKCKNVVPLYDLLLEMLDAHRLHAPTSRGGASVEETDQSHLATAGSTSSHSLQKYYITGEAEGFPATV
Sequence of Thyrotropin receptor (Homo sapiens) (P16473 whole entry, looked up): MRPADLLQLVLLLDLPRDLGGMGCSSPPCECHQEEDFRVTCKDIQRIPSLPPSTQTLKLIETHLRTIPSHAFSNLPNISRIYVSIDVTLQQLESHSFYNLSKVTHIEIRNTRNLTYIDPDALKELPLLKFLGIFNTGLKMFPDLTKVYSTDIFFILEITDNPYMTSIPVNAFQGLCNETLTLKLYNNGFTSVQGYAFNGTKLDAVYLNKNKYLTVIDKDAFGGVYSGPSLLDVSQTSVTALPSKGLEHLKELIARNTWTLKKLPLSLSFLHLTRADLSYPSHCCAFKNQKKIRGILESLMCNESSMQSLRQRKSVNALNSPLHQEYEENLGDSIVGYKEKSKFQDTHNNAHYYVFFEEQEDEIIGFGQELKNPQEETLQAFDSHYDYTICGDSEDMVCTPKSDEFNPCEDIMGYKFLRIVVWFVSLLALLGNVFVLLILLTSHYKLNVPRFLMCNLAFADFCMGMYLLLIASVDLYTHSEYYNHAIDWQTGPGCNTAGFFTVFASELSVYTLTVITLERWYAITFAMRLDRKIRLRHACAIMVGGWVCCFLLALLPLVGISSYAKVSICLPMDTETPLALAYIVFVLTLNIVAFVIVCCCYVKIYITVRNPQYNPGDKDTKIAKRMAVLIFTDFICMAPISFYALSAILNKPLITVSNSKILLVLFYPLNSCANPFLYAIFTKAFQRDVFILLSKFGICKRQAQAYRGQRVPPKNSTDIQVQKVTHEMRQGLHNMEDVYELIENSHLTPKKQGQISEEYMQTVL
Sequence of Estrogen receptor beta (Homo sapiens) (Q92731 whole entry, looked up): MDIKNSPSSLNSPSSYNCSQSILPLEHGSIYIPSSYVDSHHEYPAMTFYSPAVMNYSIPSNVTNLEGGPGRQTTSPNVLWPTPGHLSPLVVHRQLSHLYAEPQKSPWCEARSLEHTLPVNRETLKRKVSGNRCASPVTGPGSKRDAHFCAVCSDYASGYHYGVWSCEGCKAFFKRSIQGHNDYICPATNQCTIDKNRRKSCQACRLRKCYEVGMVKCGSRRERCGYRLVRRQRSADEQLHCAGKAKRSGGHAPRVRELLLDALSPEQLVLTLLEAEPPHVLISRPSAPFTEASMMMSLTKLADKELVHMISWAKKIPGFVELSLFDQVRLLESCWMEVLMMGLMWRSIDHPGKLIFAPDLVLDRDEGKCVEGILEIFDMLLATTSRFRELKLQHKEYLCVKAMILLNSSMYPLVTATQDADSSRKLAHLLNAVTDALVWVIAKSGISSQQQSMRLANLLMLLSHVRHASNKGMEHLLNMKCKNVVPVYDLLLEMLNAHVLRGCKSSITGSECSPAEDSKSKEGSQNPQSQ
Sequence of Progesterone receptor (Homo sapiens) (P06401 whole entry, looked up): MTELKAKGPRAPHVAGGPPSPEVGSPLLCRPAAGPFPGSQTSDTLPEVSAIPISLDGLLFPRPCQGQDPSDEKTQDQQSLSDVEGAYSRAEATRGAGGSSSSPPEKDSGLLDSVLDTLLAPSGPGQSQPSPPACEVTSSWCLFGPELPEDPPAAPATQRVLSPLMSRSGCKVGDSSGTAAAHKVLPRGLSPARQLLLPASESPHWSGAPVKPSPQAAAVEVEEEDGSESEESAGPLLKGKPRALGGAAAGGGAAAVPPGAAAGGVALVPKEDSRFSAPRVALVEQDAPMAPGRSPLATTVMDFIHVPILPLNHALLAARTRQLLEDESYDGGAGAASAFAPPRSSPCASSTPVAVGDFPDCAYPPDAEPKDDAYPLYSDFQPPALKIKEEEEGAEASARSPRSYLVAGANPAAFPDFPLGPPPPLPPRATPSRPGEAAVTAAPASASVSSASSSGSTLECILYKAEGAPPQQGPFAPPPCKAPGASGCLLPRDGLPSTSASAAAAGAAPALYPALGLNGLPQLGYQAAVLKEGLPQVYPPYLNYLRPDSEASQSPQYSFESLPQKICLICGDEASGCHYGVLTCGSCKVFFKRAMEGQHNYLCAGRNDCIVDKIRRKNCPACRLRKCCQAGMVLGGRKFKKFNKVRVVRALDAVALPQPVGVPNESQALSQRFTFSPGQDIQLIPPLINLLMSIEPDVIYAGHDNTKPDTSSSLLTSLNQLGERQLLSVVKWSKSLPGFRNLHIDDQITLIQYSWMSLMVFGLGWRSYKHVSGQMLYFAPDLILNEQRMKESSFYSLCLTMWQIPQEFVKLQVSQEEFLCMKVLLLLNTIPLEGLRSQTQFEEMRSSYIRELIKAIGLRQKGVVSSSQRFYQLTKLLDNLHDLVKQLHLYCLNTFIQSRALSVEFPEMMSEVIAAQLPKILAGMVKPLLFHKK
Sequence of Androgen receptor (Homo sapiens) (P10275 whole entry, looked up): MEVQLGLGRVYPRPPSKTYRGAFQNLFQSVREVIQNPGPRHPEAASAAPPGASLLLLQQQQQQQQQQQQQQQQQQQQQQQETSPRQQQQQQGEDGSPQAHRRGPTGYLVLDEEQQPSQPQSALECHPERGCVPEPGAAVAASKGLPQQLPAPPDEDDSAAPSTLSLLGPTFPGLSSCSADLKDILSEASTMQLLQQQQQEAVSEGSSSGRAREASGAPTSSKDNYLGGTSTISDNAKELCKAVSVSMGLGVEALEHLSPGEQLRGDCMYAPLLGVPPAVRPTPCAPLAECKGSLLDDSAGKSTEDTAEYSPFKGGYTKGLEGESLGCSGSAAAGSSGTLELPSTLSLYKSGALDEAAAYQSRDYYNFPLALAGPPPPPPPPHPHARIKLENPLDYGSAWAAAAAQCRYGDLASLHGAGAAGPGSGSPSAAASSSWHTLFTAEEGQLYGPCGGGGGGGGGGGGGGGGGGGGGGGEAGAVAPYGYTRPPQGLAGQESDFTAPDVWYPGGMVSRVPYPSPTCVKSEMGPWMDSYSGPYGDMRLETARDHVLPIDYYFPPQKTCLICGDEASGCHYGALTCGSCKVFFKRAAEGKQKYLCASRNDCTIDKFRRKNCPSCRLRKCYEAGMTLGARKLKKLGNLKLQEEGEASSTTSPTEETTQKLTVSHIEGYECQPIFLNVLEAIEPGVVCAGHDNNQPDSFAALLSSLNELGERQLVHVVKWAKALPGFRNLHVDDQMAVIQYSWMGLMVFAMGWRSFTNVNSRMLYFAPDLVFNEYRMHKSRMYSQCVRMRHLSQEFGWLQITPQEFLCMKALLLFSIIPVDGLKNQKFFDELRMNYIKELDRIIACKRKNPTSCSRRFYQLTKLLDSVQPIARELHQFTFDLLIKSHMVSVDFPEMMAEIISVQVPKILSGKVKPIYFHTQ
Sequence of Thyrotropin-releasing hormone receptor (Homo sapiens) (P34981 whole entry, looked up): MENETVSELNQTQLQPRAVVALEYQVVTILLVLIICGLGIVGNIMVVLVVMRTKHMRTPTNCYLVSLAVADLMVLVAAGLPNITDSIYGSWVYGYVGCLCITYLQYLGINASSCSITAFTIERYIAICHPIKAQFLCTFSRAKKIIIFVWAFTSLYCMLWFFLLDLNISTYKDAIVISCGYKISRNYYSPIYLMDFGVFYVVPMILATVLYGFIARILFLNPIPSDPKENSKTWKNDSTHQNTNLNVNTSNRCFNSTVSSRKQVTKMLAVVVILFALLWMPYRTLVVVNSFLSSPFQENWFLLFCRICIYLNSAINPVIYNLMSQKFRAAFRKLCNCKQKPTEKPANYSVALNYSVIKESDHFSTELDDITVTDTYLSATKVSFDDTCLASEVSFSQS

CCCCCCCCCCCCCCCCC
inactive: [1] | [2] | [3] | [4] | [5] | [6] | [7] | [8] | [9] | [10] | [11] | [12] | [13] | [14] | [15] | [16] | [17] | [18] | [19]

O=C1NC(=O)[C@@]2(CCOc3ccc(F)cc32)N1
inactive: [1] | [2] | [3] | [4] | [5] | [6] | [7] | [8] | [9] | [10] | [11] | [12] | [13] | [14] | [15] | [16] | [17]

C1CN(CCOCCN2CCOCC2)CCO1
inactive: [1] | [2] | [3] | [4] | [5] | [6] | [7] | [8] | [9] | [10] | [11] | [12] | [13] | [14] | [15] | [16] | [17] | [18]

CN1CCC(=C2c3ccccc3CC(=O)c3sccc32)CC1
inactive: [1] | [2] | [3] | [4] | [5] | [6] | [7] | [8] | [9] | [10] | [11] | [12] | [13] | [14] | [15] | [16] | [17] | [18]

CCOc1ccc(C(=O)OCCN(CC)CC)cc1
inactive: [1] | [2] | [3] | [4] | [5] | [6] | [20] | [7] | [9] | [10] | [11] | [12] | [13] | [14] | [15] | [16] | [18]

N=C(N)c1ccc(OCCCOc2ccc(C(=N)N)cc2)cc1
inactive: [1] | [2] | [3] | [4] | [5] | [6] | [7] | [8] | [9] | [10] | [11] | [12] | [13] | [14] | [15] | [16] | [17]

CC(C)(CC(=O)O)C(=O)O
inactive: [1] | [2] | [3] | [4] | [5] | [6] | [20] | [7] | [8] | [9] | [10] | [11] | [12] | [13] | [14] | [15] | [16] | [17] | [18]

From PubChem BioAssay (Tox21)
